Data on 57 compounds can be found in PubChem BioAssay AID463173 (ICCB-Longwood Screening Facility, Harvard Medical School, 2010).

Out of some 52,000 compounds screened, about 4,300 (8.3%) were called active. Rule as the data show it: active = survival mostly below about 52% (no sharp cut-off); inactive = mostly above about 56%. For the sample, actives were picked, then their nearest neighbours and some compounds at random.

The assay deals with DeltatarO mutant. The experiment in a line: growth inhibition of S. aureus wild type versus tarO mutant, primary screen, teichoic acid synthesis inhibitors, RN4220, OD600 (AID 463173). Particulars: OD600, 18 h, stronger effect = lower value, screened at 18.75 µg/mL (by protocol).
In the case of `COc1ccc(-c2nc(C)c(CCNC(=O)C(=O)Nc3ccccc3F)s2)cc1`, the survival was 115% (inactive).
The same measure for `Cc1ccc(-n2ncc3c(Nc4ccc5c(c4)OCCO5)ncnc32)cc1Cl`: 117% (inactive); for `Cc1cccc(OCCCC(=O)Nc2sc3c(c2C(N)=O)CCC(C)C3)c1` (configuration not stated): 73% (inactive); for `Fc1ccc(Nc2c(-c3c[nH]c4ccccc34)nc3ccccn23)cc1`: 70% (inactive).
The same measure for `Cc1cccc(-n2cc(-c3ccccc3)c3c(N4CCC(C)CC4)ncnc32)c1`: 90% (inactive); for `CCOc1ccc(NC(=O)NCCN2CCN(c3cc(Cl)ccc3C)CC2)cc1`: 54% (inactive); for `O=C(COc1ccccc1F)Nc1c(C(=O)Nc2cccc(F)c2)oc2ccccc12`: 75% (inactive).
As for `O=C1CNC(=O)N1Cc1ccc(F)cc1`, the survival was 108% (inactive).
The result for `Cc1ccc(NC(=O)C2CCCN(c3ncnc4onc(C)c34)C2)c(Cl)c1` (configuration not stated) reads 74% (inactive); that for `O=C(NCc1ccccc1Cl)c1cc2ccccc2o1`, 74% (inactive); that for `Cc1ccc(CS(=O)(=O)c2ncc(Cl)c(C(=O)Nc3nc4ccc(C)cc4s3)n2)cc1`, 6% (active).
The result for `CCOC(=O)c1c(NC(=O)c2ccc(OCC)c(Br)c2)sc2c1CCCC2` reads 74% (inactive).
The result for `COc1cccc(CNC(=O)CCc2c(C)nc3c4c(C)cc(C)nc4nn3c2C)c1` reads 80% (inactive); that for `COc1ccc(CNc2oc(-c3ccc(COc4ccccc4C)o3)nc2C#N)cc1`, 50% (inactive).
For the compound `CCCCc1cc(=O)oc2cc(C)c3c(C(C)(C)C)coc3c12`, the survival is 102% (inactive).
The result for `Cc1ncc(CO)c2c1Oc1nc(-c3ccc(Cl)cc3)nc(SCC(=O)N3CCCCC3)c1C2` reads 48% (active).
Consider `Cc1cccc(C(=O)Oc2c(Sc3ccccc3)c(C)nn2C(C)(C)C)c1`, for which the survival is 57% (inactive).
With `CCOc1ccc(C(=O)NCC(c2ccc3c(c2)OCO3)N2CCN(C)CC2)cc1` (configuration not stated), the survival is 78% (inactive).
The result for `Cc1cc(NC(=O)C2CCC(CNS(=O)(=O)c3ccc(Br)s3)CC2)ccc1Br` (configuration not stated) reads 93% (inactive); that for `COC(=O)c1ccc(OC)c(CN2CCCN(Cc3ccc(C)cc3)S2(=O)=O)c1`, 20% (active).
As to `Cc1ccc(-c2nnn3c2nc(NC2CCC(C)CC2)c2ccccc23)cc1` (configuration not stated), the survival was -4% (active).
The result for `COc1cccc(C(=O)Nc2ccc(-c3cc(C(F)(F)F)nn3-c3ccccc3)cc2)c1` reads 46% (inactive); that for `Cc1cc(C)cc(NS(=O)(=O)c2ccc3[nH]cc(C(=O)NC4CCCCC4)c(=O)c3c2)c1`, 17% (active).
With `CCCCNS(=O)(=O)c1ccc(NC(=O)c2c(-c3ccccc3)noc2C)cc1`, the survival was 101% (inactive).
As for `COc1ccc(C(=O)Nc2nnc(S(=O)(=O)N(C)c3ccc(C)cc3)s2)cc1`, the survival is 79% (inactive).
As for `COc1ccccc1C(=O)N(c1ccc(C)cc1)S(=O)(=O)c1ccc(Cl)cc1`, the survival was 74% (inactive).
The result for `CC1CCc2nc3ncn(Cc4ccccc4C#N)c(=O)c3cc2C1` (configuration not stated) reads 81% (inactive).
The result for `CCOc1ccc(Cn2c(CNS(=O)(=O)c3ccc(CC)cc3)nc3cccnc32)cc1` reads 95% (inactive).
The result for `COc1ccccc1NC(=O)c1ccc(C)o1` reads 61% (inactive).
Regarding `CCc1cc(=O)[nH]c(SCc2nc(-c3cccc(Cl)c3)no2)n1`, the survival is 49% (inactive).
The result for `CCCCCCOc1ccc(/C=C/C(=O)Nc2sc3c(c2C(=O)OC)CCC3)cc1OC` reads 69% (inactive).
The result for `Cc1ccc(C(=O)c2oc3ccccc3c2NC(=O)COc2ccc(Cl)c(C)c2)cc1` reads 90% (inactive); that for `CCOC(=O)c1cnc2c(ccc3ccccc32)c1Nc1ccc(OC)c(OC)c1`, 7% (active).
For `COc1ccc2c(c1)c1c(c(=O)n(-c3ccccc3C)c(=O)n1CC(=O)NCc1ccc(C)cc1)n2C`, the survival was 75% (inactive).
Turning to `COc1ccc(CCNc2ncnc3c2c(-c2ccccc2)cn3-c2ccc(Cl)cc2)cc1OC`, the survival was 97% (inactive).
The same measure for `CCC(=O)Nc1cccc(-c2nc3ccccc3[nH]2)c1C`: 94% (inactive).
The result for `CCOC(=O)c1[nH]c2ccccc2c1NC(=O)c1ccccc1OC` reads 51% (active); that for `COc1cc2ncc(C(=O)c3ccc(C)cc3)c(N3CCCCC3)c2cc1OC`, 2% (active); that for `CCOC(=O)c1cc(-c2ccc(F)cc2)n(CCC(=O)NCc2ccccc2OC)c1C`, 52% (active).
As to `Cc1cccc(CSc2nc3cc(C(=O)NC4CCCC4)ccc3c(=O)n2Cc2ccccc2)c1`, the survival is 69% (inactive).
The same measure for `COC(=O)c1ccc(C2c3c(-c4ccccc4O)n[nH]c3C(=O)N2Cc2cccnc2)cc1` (configuration not stated): 72% (inactive); for `CCN1/C(=C\C(=O)C2CC2)Sc2ccccc21`: 81% (inactive).
The same measure for `CCOc1ccc(S(=O)(=O)NCCc2sc3nc(-c4ccc(F)cc4)nn3c2C)cc1`: 67% (inactive); for `Cc1ccc(Cn2c(CNC(=O)CCc3ccccc3)nc3cccnc32)cc1`: 97% (inactive).
On to `CC(=O)N1CCc2cc(Br)cc(S(=O)(=O)CCC(=O)N3CCN(c4ccccc4)CC3)c21`, for which the survival was 53% (active).
The result for `Cc1ccccc1-c1noc(-c2ccccc2OCC(=O)Nc2cccc([N+](=O)[O-])c2)n1` reads 51% (inactive); that for `COc1ccccc1-c1nnc(C2CCN(C(=O)c3cccc(Cl)c3)CC2)o1`, 88% (inactive).
The same measure for `O=C(CSc1nc2ccccc2n1Cc1ccccc1F)NCc1ccccc1`: 97% (inactive); for `CC(C)NS(=O)(=O)c1ccc2nc(NC(=O)c3cncc(Br)c3)sc2c1`: 87% (inactive); for `Cc1ccc(S(=O)(=O)Nc2cc(Cl)c3oc4c(c3c2)CCCC4)cc1`: 117% (inactive).
For `Cc1ccc(CNc2nc(-c3ccco3)nn2C(=O)c2ccccc2[N+](=O)[O-])cc1`, the survival is 111% (inactive).
The same measure for `CC(=O)c1cccc(Nc2nc(-c3ccccc3Cl)nc3ccccc23)c1`: 38% (active); for `CCOc1ccccc1NC(=O)Cn1ncc2c([nH]c3ccccc32)c1=O`: 126% (inactive); for `CC1CCN(C(=O)c2cc3c(=O)n(C)c4ccccc4c3s2)CC1`: 88% (inactive).
Consider `Cc1ccc(C)c(NC(=O)CCc2nc(-c3ccc(C(C)(C)C)cc3)no2)c1`, for which the survival was 69% (inactive).
Turning to `CCc1ccc(Nc2ncnc3c2cnn3-c2cc(Cl)ccc2C)cc1`, the survival is 77% (inactive).
The same measure for `COc1ccc2oc(-c3cccc(NC(=O)c4sc5c([N+](=O)[O-])cccc5c4Cl)c3)nc2c1`: 77% (inactive).
